# Measurements reported in the supplement of paper PMC6992640.
# ± gives the standard deviation of the averaged measurements.
# Tests used:
# Assay in all cases: cell viability (% of vehicle); higher = less cytotoxic
# Conditions in all cases: 10 µM; 72 h
# HCI01 = tested on: HCI01 (cells of a triple-negative basal-like breast cancer xenograft)
# HCI03 = tested on: HCI03 (cells of an ER-positive luminal breast cancer xenograft)
# HCI09 = tested on: HCI09 (cells of a triple-negative luminal androgen receptor type breast cancer xenograft)
# HCI11 = tested on: HCI11 (cells of an ER-positive luminal breast cancer xenograft)
# HCI13 = tested on: HCI13 (cells of an ER-positive luminal breast cancer xenograft)
# HCI16 = tested on: HCI16 (cells of a triple-negative basal-like breast cancer xenograft)
# UCD52 = tested on: UCD52 (cells of a triple-negative basal-like breast cancer xenograft)
# WHIM2 = tested on: WHIM2 (cells of a triple-negative basal-like breast cancer xenograft)
# WHIM30 = tested on: WHIM30 (cells of a triple-negative basal-like breast cancer xenograft)
# 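Also: PDX cells carrying CMV promoter-driven luciferase, viability read as total photon flux per second by IVIS imaging following D-luciferin, vehicle control 0.1% DMSO.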
SMILES,cell viability (HCI01),cell viability (HCI03),cell viability (HCI09),cell viability (HCI11),cell viability (HCI13),cell viability (HCI16),cell viability (UCD52),cell viability (WHIM2),cell viability (WHIM30)
FC(F)(F)c1ccc(CNc2ccc(Cc3c[nH]c4ncc(Cl)cc34)cn2)cn1 [Pexidartinib (PLX3397)],100 ± 1.4,139,73.6 ± 3.9,91.3,96.9 ± 7.1,116,97.4 ± 16,96.5 ± 8.4,86 ± 11
CCOC(=O)C(CCc1ccccc1)NC(C)C(=O)N1Cc2ccccc2CC1C(=O)O.Cl (stereo not drawn) [Quinapril HCl],61.5 ± 37,111,72.7 ± 10,94.8,104 ± 5.7,96.9,83.7 ± 5.6,95.1 ± 3.9,105 ± 14
CC(=O)Oc1ccc(C(c2ccc(OC(C)=O)cc2)c2ccccn2)cc1 [Bisacodyl],53.2 ± 14,130,30.9 ± 6.2,50.3,184 ± 16,70.9,80.9 ± 17,111 ± 43,76.5 ± 1.4
O=C(C=Cc1ccc(O)c(O)c1)OC1CC(O)(C(=O)O)CC(O)C1O (stereo not drawn) [Chlorogenic acid],104 ± 3.3,153,119 ± 45,95.8,107 ± 6.4,116,113 ± 2.8,101 ± 14,77 ± 12
CCC1C(=O)N(C)c2cnc(Nc3ccc(C(=O)NC4CCC(N5CCN(CC6CC6)CC5)CC4)cc3OC)nc2N1C(C)C (stereo not drawn) [BI6727 (Volasertib)],82.6 ± 50,85.1,26.4 ± 0.95,115,84.6 ± 29,,116 ± 4.4,43.5 ± 8.7,176.9 ± 1.6
Cc1cc(C2CCCCC2)n(O)c(=O)c1 [Ciclopirox],93 ± 59,67.7,26.8 ± 3.4,51.7,73.9 ± 3.7,117,92.7 ± 3.6,,94.5 ± 12
CC(=O)O.C[C@H](N)C(=O)O.NCCCC[C@H](N)C(=O)O.N[C@@H](CCC(=O)O)C(=O)O.N[C@@H](Cc1ccc(O)cc1)C(=O)O [glatiramer acetate],94.3 ± 13,136,108 ± 11,108,171 ± 16,125,118 ± 10,95.9 ± 38,145 ± 6.9
CC(=O)OCC(=O)C1(O)CCC2C3CCC4=CC(=O)CCC4(C)C3C(=O)CC21C (stereo not drawn) [Cortisone acetate],119 ± 17,130,119 ± 47,105,96.1 ± 13,140,106 ± 31,112 ± 19,119 ± 6.2
CS(=O)(=O)O.Cc1ccc(NC(=O)c2ccc(CN3CCN(C)CC3)cc2)cc1Nc1nccc(-c2cccnc2)n1 [Imatinib Mesylate (STI571)],157 ± 24,86.7,67.7 ± 12,69.7,91.3 ± 11,99,67.8 ± 1.8,88.9 ± 6.2,114 ± 18
CS(=O)(=O)N1CCN(Cc2cc3nc(-c4cccc5[nH]ncc45)nc(N4CCOCC4)c3s2)CC1,190 ± 66,94.8,89.23 ± 0.75,114,90.7 ± 3.3,,88.5 ± 15,63.7 ± 3.2,
COc1cc2c(cc1OC)C(=O)C(CC1CCN(Cc3ccccc3)CC1)C2.Cl (stereo not drawn) [Donepezil HCl],137 ± 8.8,89.9,113 ± 5,106,152.6 ± 0.61,147,66.1 ± 6.9,86.1 ± 4,107 ± 14
CO[C@H]1/C=C/O[C@@]2(C)Oc3c(C)c(O)c4c(O)c(c5c(nc6cc(C)ccn65)c4c3C2=O)NC(=O)/C(C)=C\C=C\[C@H](C)[C@H](O)[C@@H](C)[C@H](O)[C@@H](C)[C@H](OC(C)=O)[C@@H]1C [Rifaximin (Xifaxan)],121 ± 13,115,114 ± 43,98.8,98.8 ± 33,97.6,91.9 ± 7.9,68.6 ± 13,128 ± 12
Nc1nc(=O)n(C2CSC(CO)O2)cc1F (stereo not drawn) [Emtricitabine],105 ± 9.3,153,104 ± 12,107,113 ± 11,94.6,79.81 ± 0.75,90 ± 8.8,98.1 ± 1.3
CCCCCCCCCCCC(CC1OC(=O)C1CCCCCC)OC(=O)C(CC(C)C)NC=O (stereo not drawn) [Orlistat],126.7 ± 0.42,122,123 ± 42,110,97.6 ± 13,81.3,76.1 ± 1,79.1 ± 21,123 ± 6.8
O[C@@H]1CO[C@H]2[C@@H]1OC[C@@H]2O [Isosorbide],115 ± 23,147,103 ± 2.9,102,,116,99.9 ± 3.7,107.6 ± 0.11,112 ± 15
C#CC1(O)CCC2C3CCc4cc(OC)ccc4C3CCC21C (stereo not drawn) [Mestranol],131 ± 12,136,94.681 ± 0.043,106,,104,71.2 ± 21,159 ± 12,121.2 ± 0.15
CCC(=O)OCC(=O)C1(OC(=O)CC)C(C)CC2C3CCC4=CC(=O)C=CC4(C)C3(Cl)C(O)CC21C (stereo not drawn) [Beclomethasone dipropionate],131 ± 100,182,144 ± 8.8,123,,175,133 ± 3.9,128 ± 3.2,123 ± 10
C#CC1(O)CCC2C3CCC4=CC(=O)CCC4C3CCC21C (stereo not drawn) [Norethindrone],91.4 ± 26,134,93.6 ± 6.6,97.8,,128,93.3 ± 11,93.1 ± 21,

SMILES,cell viability (HCI01),cell viability (HCI03),cell viability (HCI09),cell viability (HCI11),cell viability (HCI13),cell viability (HCI16),cell viability (UCD52),cell viability (WHIM2),cell viability (WHIM30)
CCC1OC(=O)C(C)C(OC2CC(C)(OC)C(O)C(C)O2)C(C)C(OC2OC(C)CC(N(C)C)C2O)C(C)(O)CC(C)CN(C)C(C)C(O)C1(C)O (stereo not drawn) [Azithromycin],145 ± 30,137,116 ± 5.9,121,,124,105 ± 26,114.9 ± 1.1,119 ± 24
O=NN(CCCl)C(=O)NCCCl [Carmustine],106 ± 24,166,99.9 ± 62,83.9,134 ± 22,,116 ± 5.4,96.23 ± 0.26,123 ± 8.1
CC(=O)OC1(C(C)=O)CCC2C3C=C(C)C4=CC(=O)CCC4(C)C3CCC21C (stereo not drawn) [Megestrol Acetate],112 ± 6.4,121,106 ± 10,91.8,,102,103 ± 16,93.7 ± 14,127.9 ± 0.7
CCCc1nc(C(C)(C)O)c(C(=O)O)n1Cc1ccc(-c2ccccc2-c2nn[nH]n2)cc1 [Olmesartan],117 ± 4,121,130 ± 18,113,,136,121 ± 15,91.2 ± 3.6,154 ± 25
Cc1onc(-c2ccccc2Cl)c1C(=O)NC1C(=O)N2C1SC(C)(C)C2C(=O)[O-].O.[Na+] (stereo not drawn) [Cloxacillin Sodium],141 ± 32,176,161 ± 95,134,191 ± 2.4,,154 ± 38,132 ± 37,199 ± 20
C=CCNC1=C2CC(C)CC(OC)C(O)C(C)C=C(C)C(OC(N)=O)C(OC)C=CC=C(C)C(=O)NC(=CC1=O)C2=O (stereo not drawn),105 ± 37,57.1,26.7 ± 0.77,72.5,,106,91.6 ± 5.4,63.25 ± 0.14,85.1 ± 8.4
CCCCCC(O)C=CC1C(O)CC(=O)C1CCCCCCC(=O)O (stereo not drawn) [Alprostadil],86.5 ± 76,124,145 ± 75,104,,175,124 ± 2.3,147 ± 12,141 ± 4.9
CC(=O)O[C@@]12CO[C@@H]1C[C@H](O)[C@@]1(C)C(=O)[C@H](O)C3=C(C)[C@@H](OC(=O)[C@H](O)[C@@H](NC(=O)OC(C)(C)C)c4ccccc4)C[C@@](O)([C@@H](OC(=O)c4ccccc4)[C@H]21)C3(C)C [Docetaxel],154 ± 26,106,99.9 ± 18,124,116 ± 22,,82 ± 10,96.3 ± 7.4,134 ± 5.3
O=c1c(O)c(-c2ccc(O)c(O)c2)oc2cc(O)cc(O)c12 [Quercetin],124 ± 46,123,141 ± 4.7,99.2,,151,102 ± 1.3,107.1 ± 0.64,128 ± 17
C#C[C@]1(O)CC[C@H]2[C@@H]3CCC4=CC(=O)CC[C@@H]4[C@H]3C(=C)C[C@@]21CC [Etonogestrel],109 ± 47,135,102 ± 13,86.3,,145,116 ± 14,112 ± 30,146 ± 16
CCC(=O)OC1(C(=O)CCl)C(C)CC2C3CCC4=CC(=O)C=CC4(C)C3(F)C(O)CC21C (stereo not drawn) [Clobetasol propionate],116 ± 22,125,116 ± 54,132,,196,142 ± 10,91 ± 25,
Cl.O=C1NCC2(CCN(CCc3ccccc3)CC2)O1 [Fenspiride HCl],118 ± 42,126,101 ± 14,98.4,,104,99.1 ± 6.4,98.1 ± 4.1,93.8 ± 14
N=C(N)NCCCC[C@@H]1NC(=O)CCSSC[C@@H](C(N)=O)NC(=O)[C@@H]2CCCN2C(=O)[C@H](Cc2c[nH]c3ccccc23)NC(=O)[C@H](CC(=O)O)NC(=O)CNC1=O [Eptifibatide],101 ± 25,148,120 ± 79,93.4,,194,123 ± 15,101 ± 13,138 ± 4.8
Nc1nnc(-c2cccc(Cl)c2Cl)c(N)n1 [Lamotrigine],95 ± 12,155,134 ± 32,89.9,,128,112 ± 15,96.1 ± 13,175 ± 4.1
COc1ccccc1OCC(O)CO (stereo not drawn) [Guaifensin],108 ± 4.8,131,112 ± 21,102,,117,91.7 ± 1,95 ± 18,141 ± 10
NS(=O)(=O)c1cc2c(cc1Cl)NCNS2(=O)=O [Hydrochlorothiazide],95 ± 30,106,134 ± 72,92.7,,177,105 ± 3,101 ± 3.8,139 ± 11
Cl.N=C(N=C(N)N)N1CCOCC1 [Moroxydine HCl],91.5 ± 36,114,92.5 ± 3.5,89.2,,138,87.98 ± 0.46,70.25 ± 0.58,164.7 ± 0.024
